About 14,000 (4.5%) of roughly 310,000 compounds showed an effect of 50% or more. Effects have a minus sign here. Many of the other results were omitted from the sample, so strong results are more common in it than they were.
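Further: peak tail current of the secondary pulse compared with the same well before compound.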

The target in the test is human ether-à-go-go-related gene (hERG) potassium channel (human, UniProt Q12809). Description: primary screen, population patch clamp on CHO cells stably expressing hERG; higher = less effect of the substance.
human ether-à-go-go-related gene (hERG) potassium channel, sequence (Q12809 whole entry, looked up): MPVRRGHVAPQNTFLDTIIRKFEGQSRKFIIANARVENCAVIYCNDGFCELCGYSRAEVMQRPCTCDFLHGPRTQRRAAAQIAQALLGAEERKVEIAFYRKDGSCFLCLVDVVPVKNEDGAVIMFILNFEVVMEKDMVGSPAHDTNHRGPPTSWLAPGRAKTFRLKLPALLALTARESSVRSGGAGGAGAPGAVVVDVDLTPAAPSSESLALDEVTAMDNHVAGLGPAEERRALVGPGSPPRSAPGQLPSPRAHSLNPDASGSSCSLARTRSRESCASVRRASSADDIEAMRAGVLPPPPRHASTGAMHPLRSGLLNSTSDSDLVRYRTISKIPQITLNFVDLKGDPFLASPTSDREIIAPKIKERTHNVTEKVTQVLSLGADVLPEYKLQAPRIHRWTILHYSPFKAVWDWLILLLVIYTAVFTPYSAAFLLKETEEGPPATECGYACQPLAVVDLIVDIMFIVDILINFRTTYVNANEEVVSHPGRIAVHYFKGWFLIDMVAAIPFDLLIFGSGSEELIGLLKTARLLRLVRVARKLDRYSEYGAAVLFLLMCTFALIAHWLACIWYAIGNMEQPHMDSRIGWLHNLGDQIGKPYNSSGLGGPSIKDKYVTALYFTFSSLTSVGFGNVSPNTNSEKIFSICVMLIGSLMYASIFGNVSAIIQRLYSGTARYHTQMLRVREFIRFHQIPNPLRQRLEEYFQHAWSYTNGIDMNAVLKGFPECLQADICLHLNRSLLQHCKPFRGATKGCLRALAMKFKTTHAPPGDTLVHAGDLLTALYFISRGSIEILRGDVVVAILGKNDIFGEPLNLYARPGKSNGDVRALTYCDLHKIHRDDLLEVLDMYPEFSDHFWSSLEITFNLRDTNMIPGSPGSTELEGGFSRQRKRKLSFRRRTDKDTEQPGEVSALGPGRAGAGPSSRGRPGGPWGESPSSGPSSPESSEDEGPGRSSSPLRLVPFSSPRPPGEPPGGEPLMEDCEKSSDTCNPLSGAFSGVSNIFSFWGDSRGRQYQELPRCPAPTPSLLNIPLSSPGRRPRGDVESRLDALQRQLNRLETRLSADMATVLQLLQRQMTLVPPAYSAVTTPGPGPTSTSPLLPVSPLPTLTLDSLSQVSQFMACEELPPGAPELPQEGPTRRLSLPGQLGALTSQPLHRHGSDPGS
With `Cc1onc(-c2ccccc2)c1C(=O)OCC(=O)Nc1ccc(C#N)cc1`, the “hERG current change (%, negative = inhibition) at 10uM” value is reported as -27.7%. The same measure for `CC(=O)c1cnc2cc(-c3ccc(C)cc3)nn2c1C`: -4.26%; for `Cc1ccc(C)c(S(=O)(=O)N2CCCC2CNC(=O)C(=O)NC2CC2)c1` (stereo not shown): -0.659%; for `Cc1cc2nnc(SCC(=O)NCc3cccs3)n2c(N)n1`: -8.37%. In the case of `Cc1ccc(S(=O)(=O)CCC(=O)Nc2ccc3c(c2)OCO3)cc1`, the “hERG current change (%, negative = inhibition) at 10uM” value is reported as -16%. The same measure for `O=C(NCCN1C(=O)S/C(=C\c2ccccc2)C1=O)C1CCN(S(=O)(=O)c2cccs2)CC1`: -23.8%; for `CCOc1ccc(S(=O)(=O)N2CCOCC2)cc1NC(=O)CN1C(=O)NC(CC)(c2ccccc2)C1=O` (stereo not shown): -73.5%. `O=C(CN1CCN(Cc2ccccc2)CC1)Nc1ccc(N2CCOCC2)cc1`: the “hERG current change (%, negative = inhibition) at 10uM” value was -3.67%.

`COc1ccc(S(=O)(=O)N2CCCCC2)cc1NC(=O)CCCOc1ccccc1`: the “hERG current change (%, negative = inhibition) at 10uM” value stood at -9.13%. The same measure for `CCCCN=C1CC(C)(C)CC(=O)/C1=C(/O)CCCN1C(=O)c2ccccc2C1=O`: -61.4%.

`CCOC(=O)c1cnc2ccc(OCC)cc2c1N(C)Cc1ccccc1`: the “hERG current change (%, negative = inhibition) at 10uM” value is -11.9%. The same measure for `NNC(=O)CSCc1ccc(Cl)cc1Cl`: -2%; for `COc1ccccc1C(=O)NCC(c1ccco1)N1CCc2ccccc21` (stereo not shown): -6.41%; for `FC(F)(F)c1cccc(Cc2noc(CN3CCC(N4CCCCC4)CC3)n2)c1`: -74.7%.

As for `O=C(CSc1nnnn1-c1ccc(Cl)cc1)NNC(=O)c1ccc([N+](=O)[O-])cc1`, the “hERG current change (%, negative = inhibition) at 10uM” value is given as -23.2%. For `Cc1cccc(NC(=O)c2cc([N+](=O)[O-])ccc2N2CCCCC2)n1`, the “hERG current change (%, negative = inhibition) at 10uM” value was found to be -35.1%. The same measure for `COc1ccc(-c2nnnn2C(C)C)cc1S(=O)(=O)Nc1ccccc1`: -13.9%; for `Cc1ccc(NC(=O)CN2CCC(C(=O)c3ccc4c(c3)OCCO4)CC2)cc1`: -44.7%; for `C=CCNC(=O)C(C)Sc1ccc(Cl)cc1` (stereo not shown): 0.00948%.

Turning to `O=C(CSc1n[nH]c(=O)n1Cc1ccco1)c1ccc2c(c1)OCCO2`, the “hERG current change (%, negative = inhibition) at 10uM” value was 15%.

On to `O=C(Nc1ccccc1N1CCCC1)c1ccco1`, for which the “hERG current change (%, negative = inhibition) at 10uM” value was found to be 6.36%.

Turning to `Cc1cccc(-c2onc3ccc(C4(C)OCCO4)cc23)c1`, the “hERG current change (%, negative = inhibition) at 10uM” value is given as -1.6%. In the case of `CCOc1cc2c(cc1OCC)-n1cccc1C(c1ccc(F)cc1)NC2.Cl` (stereo not shown), the “hERG current change (%, negative = inhibition) at 10uM” value is listed as 0.0384%.

Turning to `COc1cccc2c3c(c(C)nc12)CC(C)O3` (stereo not shown), the “hERG current change (%, negative = inhibition) at 10uM” value is -21.9%. The same measure for `C=CCN1C(=O)c2ccc(C(=O)N3CCN(S(=O)(=O)c4cccc(F)c4)CC3)cc2C1=O`: -62.7%; for `Cc1ccc2nc(N/N=C/c3ccccc3F)nc(-c3ccccc3)c2c1`: 0.778%; for `O=C(NCc1ccco1)c1cc2cc3ccc(Cl)cc3nc2o1`: 4.32%. The same measure for `CC(=O)n1cc([C@@H]2C=C(C(=O)Nc3ccccc3)O[C@H](OCCCCO)C2)c2ccccc21`: -54.5%. The same measure for `CCNC(=O)C1CC(=O)N(c2ccc(Br)cc2)C1` (stereo not shown): 2.64%; for `CCOC(=O)c1c(NC(=O)CSc2nc3c(c(=O)n(C)c(=O)n3C)n2C(C)C)sc(C)c1C`: -0.527%. Consider `CCOc1cc(Br)c(C=O)cc1OCC`, for which the “hERG current change (%, negative = inhibition) at 10uM” value is 22.1%. Consider `N#Cc1nc(-c2cccc3ccccc23)oc1NCCN1CCCCC1`, for which the “hERG current change (%, negative = inhibition) at 10uM” value came to -36.2%.

Consider `CCOc1ccccc1OCCC(=O)OCC(=O)Nc1c(C)nn(-c2ccccc2)c1C`, for which the “hERG current change (%, negative = inhibition) at 10uM” value turned out to be 1.41%. To `O=C(CN1CCN(c2ccc(O)cc2)CC1)Nc1ccc(SC(F)F)cc1` belongs -74.7%. To `Cc1ccc(C)c(OCCC(=O)OCC(=O)NC(=O)NCc2ccccc2)c1` belongs 4.16%; to `Cc1ccc2nsnc2c1NC(=O)c1ccc([N+](=O)[O-])o1`, 13.1%. The same measure for `C/C(=N\NC(=O)c1cccnc1)c1ccc(OC2OCCOC2Oc2ccc(/C(C)=N/NC(=O)c3cccnc3)cc2)cc1` (stereo not shown): 8.81%.

For the molecule `Cn1cc(Cl)nc1C(O)c1ccccc1` (stereo not shown), the “hERG current change (%, negative = inhibition) at 10uM” value worked out at 7.21%. In the case of `Cc1c(CC(=O)O)c(=O)oc2c(C)c(OCc3c(F)cccc3Cl)ccc12`, the “hERG current change (%, negative = inhibition) at 10uM” value was 5.53%. To `Cc1ccc(NC(=O)CCSc2nnc(-c3ccco3)o2)cc1` belongs 9.02%; to `O=C(O)c1cc2ccc3ccccc3c2[nH]1`, 1.56%; to `COc1ccc2cc(C(=O)C3CCCN(C(=O)Cc4c(C)noc4C)C3)ccc2c1` (stereo not shown), -68.5%.

As to `CC1(C)Cc2nc3oc4c(N(CCO)Cc5ccccc5)ncnc4c3cc2CO1`, the “hERG current change (%, negative = inhibition) at 10uM” value is -65.6%. Regarding `CSc1nnc([C@@H](NC(=O)OC(C)(C)C)C(C)C)o1`, the “hERG current change (%, negative = inhibition) at 10uM” value is -13.6%.

Regarding `O=C(NC1CC2CCCC(C1)N2C(=O)NCc1ccccc1)C1CC1` (stereo not shown), the “hERG current change (%, negative = inhibition) at 10uM” value is on record as 4.22%. The same measure for `COc1ccc(NC(=O)c2oc3ccccc3c2NC(=O)C(C)(C)C)cc1`: 11.3%; for `Cc1ccc2nc3c(cc(C(=O)NCCCn4ccnc4)n3C)c(=O)n2c1`: -34.1%. To `CN(C)S(=O)(=O)c1ccc2nnn(OCC(=O)NC34CC5CC(CC(C5)C3)C4)c2c1` belongs -51.7%; to `COc1cccc(C(=O)NNC(=O)c2ccccc2-n2cccc2)c1`, 34.4%. To `O=S(=O)(c1ccccc1)N1CCN(C2CCN(Cc3ccccc3)CC2)CC1` belongs -64%; to `S=C(Nc1cccc(Cl)c1)N(CCCN1CCCC1)Cc1cccn1Cc1ccc(Cl)cc1`, -22.7%; to `COc1ccc2cc3cc(C(=O)NCCC(C)C)oc3nc2c1`, 6.93%.

(Values after paper PMC4336329 (PLoS ONE, 2015).)
